Compound activity: PubChem, several laboratories
M18AAP inhibitor = PfM18AAP inhibitors, malaria aminopeptidase, primary screen, biochemical, QFRET, recombinant enzyme | M18 aspartyl aminopeptidase (Plasmodium falciparum 3D7) | 290,000 compounds, 1.2% hits | H-Glu-NHMec fluorogenic cleavage | inhibition, % at 7.35 µM;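 active = inhibition above the campaign mean inhibition over all tested compounds plus 3 SD, cut at about 28% in these data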;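 also: 0% = plate median of test compound wells and 100% = 2 mM ZnCl2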
HIF act = HIF pathway transcriptional activators, primary screen, cell-based, U2OS HRE-luciferase, luminescence; U2OS HRE-luciferase reporter; normalized: DMSO 0%, desferrioxamine 100%; activation, % at 7.5 µM (by protocol); 300,000 compounds, 0.32% hits; AID 1910, 2009;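 active = mean activation of at least 10% of the iron chelator positive control signal, with at least half of replicates also reaching 10%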
Mot1-301 SUMO = yeast Mot1-301 growth rescue at high temperature, primary screen, SUMOylation pathway inhibitor project, S. cerevisiae, ATP luminescence, 38.5C; S. cerevisiae Mot1-301 growth rescue; percent above DMSO median, 100 means doubled; growth rescue, % at 18.8 µM; 320,000 compounds, 1% hits;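 active = every valid replicate shows activation above 250% relative to neutral control wells; inactive = the rest, any valid replicate at or below 250%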;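 also: OY570 slx delta 5 strain wells were the positive control but not used for scaling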
ALR H2O2 inh = inhibitors of human ALR sulfhydryl oxidase, primary screen, biochemical, H2O2 detection, HRP-luminol luminescence, single point; purified ALR, DTT oxidation; inhibition, % (no concentration beside the values); 290,000 compounds, 3.8% hits;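 active = mean replicate inhibition above about 79%, with every replicate also reaching it, limit read from the data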
Target sequence (P55789 whole entry, looked up): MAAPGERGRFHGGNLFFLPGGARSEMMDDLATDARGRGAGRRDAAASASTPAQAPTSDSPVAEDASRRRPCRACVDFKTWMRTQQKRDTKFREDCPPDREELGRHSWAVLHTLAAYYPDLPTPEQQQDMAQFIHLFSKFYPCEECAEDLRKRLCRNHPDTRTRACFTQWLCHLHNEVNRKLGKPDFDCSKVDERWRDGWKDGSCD
Starred values were filed as active, the others as inactive. Compounds with a hit are over-represented: about 5.3% of the library has one in this group of screens.

How did c1cncc(CNc2ncnc3sc4c(c23)CCC4)c1 do in these assays?
M18AAP inhibitor: 4; HIF act: 1; Mot1-301 SUMO: -10; ALR H2O2 inh: -28

What do the screens show for `CC(NC(=O)C(=O)N1CCOCC1)C(c1cccs1)N1CCN(c2ccccc2F)CC1` (configuration not stated)?
M18AAP inhibitor: -11; HIF act: 0; Mot1-301 SUMO: -10; ALR H2O2 inh: 15

How did O=C(Nc1ccccc1N1CCCC1)c1ccc(Cl)cc1Cl do in these assays?
M18AAP inhibitor: -2; HIF act: 0; Mot1-301 SUMO: 0; ALR H2O2 inh: 15

How did Cc1cs/c(=N\N=C2CCCCC2)n1Cc1ccco1 do in these assays?
M18AAP inhibitor: 9; HIF act: -2; Mot1-301 SUMO: 53; ALR H2O2 inh: 96*

How did Cc1csc(SCC(=O)Nc2nc3ccccc3s2)n1 do in these assays?
M18AAP inhibitor: 1; HIF act: 2; Mot1-301 SUMO: 0; ALR H2O2 inh: -5

Results for Cc1onc(-c2ccccc2)c1C(=O)OCC(=O)N(C)c1ccccc1 ?
Mot1-301 SUMO: -16; ALR H2O2 inh: -8

How did COc1ccc(O)c(C(=O)c2cnc3c(c2)c(=O)[nH]c(=O)n3C)c1 do in these assays?
M18AAP inhibitor: 11; HIF act: 1; Mot1-301 SUMO: 3; ALR H2O2 inh: 9

How did COC(=O)C(NC(=O)c1c(C)nn(C)c1Cl)c1ccccc1 (configuration not stated) do in these assays?
M18AAP inhibitor: -11; HIF act: 609*; Mot1-301 SUMO: -11

Results for COC(=O)c1c(NC(=O)C2CCCCC2)sc2c1CC(C)(C)NC2(C)C ?
M18AAP inhibitor: 8; HIF act: -1; Mot1-301 SUMO: -9

Results for CC(C)c1nc(SCC(=O)Nc2nc3c(s2)CCCC3)c2ccccc2n1 ?
M18AAP inhibitor: -6; HIF act: 0; Mot1-301 SUMO: 6; ALR H2O2 inh: 98*

What do the screens show for `CCc1c(O)nc(SCC(=O)Nc2ccc(OC)cc2)n(C2CCCCC2)c1=O`?
M18AAP inhibitor: -8; HIF act: 0; Mot1-301 SUMO: -16; ALR H2O2 inh: 99*

Results for CCn1c(SCc2nc3sc(C(=O)O)c(C)c3c(=O)[nH]2)nc2ccccc21 ?
M18AAP inhibitor: 33*; HIF act: 0; Mot1-301 SUMO: 65; ALR H2O2 inh: 98*

Results for CC(C)C(=O)N1CCN(c2ccccc2N)CC1 ?
M18AAP inhibitor: -8; HIF act: 0; Mot1-301 SUMO: 18; ALR H2O2 inh: 99*

What do the screens show for `CCCCn1c(N)c(N(CCC(C)C)C(=O)C2=NN(c3cc(C)ccc3C)C(=O)CC2)c(=O)[nH]c1=O`?
HIF act: 0; Mot1-301 SUMO: -2; ALR H2O2 inh: -6

What do the screens show for `CCCC(=O)C1=C(N(C)c2ccccc2)CC(C)(C)CC1=O`?
M18AAP inhibitor: 2; HIF act: 1; Mot1-301 SUMO: -9; ALR H2O2 inh: -1

Results for COc1cc(NC(=O)COC(=O)CCCC2=NS(=O)(=O)c3ccccc3N2)cc(OC)c1 ?
M18AAP inhibitor: -4; HIF act: 0; Mot1-301 SUMO: 333*; ALR H2O2 inh: -2

How did COc1nc(Oc2ccc(/C=N/O)cc2)nc(N(C)C)n1 do in these assays?
M18AAP inhibitor: -7; HIF act: 0; Mot1-301 SUMO: -5; ALR H2O2 inh: 99*

Results for O=C(CNC(=O)C1CCCCC1)OCC(=O)c1ccc(Br)cc1 ?
M18AAP inhibitor: -2; HIF act: 3

Results for COC(=O)c1[nH]c(=O)c2ccccc2c1O ?
M18AAP inhibitor: 7; HIF act: 0; Mot1-301 SUMO: -12; ALR H2O2 inh: 98*

Results for CCOC(=O)C1(C)C=C(Nc2ccc(O)cc2)C(=O)N1c1ccc(O)cc1 (configuration not stated) ?
M18AAP inhibitor: 34*; HIF act: 0; Mot1-301 SUMO: -7; ALR H2O2 inh: 100*

Results for CCOC(=O)N1CCN(S(=O)(=O)c2ccc(OCC)c(C)c2)CC1 ?
M18AAP inhibitor: 2; Mot1-301 SUMO: 8; ALR H2O2 inh: -3

What do the screens show for `Oc1ccc(/C=N\Nc2cc(N3CCOCC3)nc(N3CCOCC3)n2)c(O)c1`?
M18AAP inhibitor: 26; HIF act: 1; Mot1-301 SUMO: 5; ALR H2O2 inh: 85*

What do the screens show for `COc1ccc(OC)c(NS(=O)(=O)c2c(C)nc3sccn3c2=O)c1`?
M18AAP inhibitor: 1; HIF act: 0; Mot1-301 SUMO: -13; ALR H2O2 inh: -2

What do the screens show for `COc1ccc(Cn2c(-c3ccc(C)cc3)nc3c(c(=O)c4ccccc4n3C)c2=O)cc1`?
M18AAP inhibitor: -3; HIF act: -1; Mot1-301 SUMO: 119; ALR H2O2 inh: -2

What do the screens show for `CCOc1cc(C2C(C#N)=C(N)SC(N)=C2C#N)ccc1OCCN1CCOCC1`?
M18AAP inhibitor: 10; HIF act: 0; Mot1-301 SUMO: -10; ALR H2O2 inh: 99*

How did CNC(=S)N1CCN(c2nc(-c3ccc(Cl)cc3)cs2)CC1 do in these assays?
M18AAP inhibitor: 2; HIF act: 0; Mot1-301 SUMO: -8; ALR H2O2 inh: -13

Results for O=C(NNc1ccc(F)cc1)c1c(F)cccc1Cl ?
M18AAP inhibitor: 30*; HIF act: 0; Mot1-301 SUMO: 142; ALR H2O2 inh: 0

How did CC(CNC(=O)c1ccccc1Cl)c1ccccc1 (configuration not stated) do in these assays?
M18AAP inhibitor: 12; HIF act: -8; Mot1-301 SUMO: -9; ALR H2O2 inh: -3

How did C=CCc1cc(/C=C/c2nc(O)c([N+](=O)[O-])c(=O)[nH]2)cc(OC)c1O do in these assays?
M18AAP inhibitor: 28; HIF act: 0; Mot1-301 SUMO: 523*; ALR H2O2 inh: 82*

What do the screens show for `NC(=O)C1C(c2ccccc2)=C1c1ccccc1`?
M18AAP inhibitor: -10; HIF act: 0; Mot1-301 SUMO: inactive; ALR H2O2 inh: 97*

How did COc1ccc(C(=O)Nc2cc(C(C)=O)c(C)oc2=O)cc1 do in these assays?
M18AAP inhibitor: -12; HIF act: 2; Mot1-301 SUMO: 420; ALR H2O2 inh: 92*

What do the screens show for `O=c1cc(O)nc(SCc2ccccc2)[nH]1`?
M18AAP inhibitor: -6; HIF act: 0; Mot1-301 SUMO: 8; ALR H2O2 inh: 98*

Results for O=c1cc(-c2cccc3ccccc23)[nH][nH]1 ?
M18AAP inhibitor: 4; HIF act: 0; Mot1-301 SUMO: 277; ALR H2O2 inh: 88*

How did Cc1ccc(NC(=O)c2cccc(Oc3ccc([N+](=O)[O-])cc3)c2)c(C(=O)O)c1 do in these assays?
M18AAP inhibitor: 6; HIF act: 2; Mot1-301 SUMO: 2; ALR H2O2 inh: 97*

What do the screens show for `O=C(N/N=C(\Cc1ncc[nH]1)c1ccccc1)c1ccccc1`?
M18AAP inhibitor: -3; HIF act: 25*; Mot1-301 SUMO: inactive; ALR H2O2 inh: -1
